Reference: PubChem BioAssay (Tox21)
Inconclusive results are not listed. Where a call stands in place of a potency, no number is given. Active and inactive are the calls of the source. The call rests on the fitted dose curve; in most records, active means well fitted cell-killing curve with a large enough effect in the repeat runs; inconclusive means weak or mixed curves, or effect the other way; inactive means no such curve, though single readings can be large or run the other way.

Assay: qHTS assay to identify small molecule antagonists of the sonic hedgehog signaling (Shh) pathway - cell viability counter screen (AID 1259367); further: nearly all actives have a fitted effect of over 55% in size
Conditions: NIH/3T3 Gli1-Luc viability, CellTiter-Fluor, 24 h; series mostly up to 92.4 µM
Text: National Center for Advancing Translational Sciences [NCATS]
NIH Chemical Genomics Center [NCGC]
U.S. Environmental Protection Agency [EPA]
National Institutes of Environmental Health Sciences [NIEHS]
National Toxicology Program [NTP]
U.S. Food and Drug Administration [FDA]
The sonic hedgehog (Shh) pathway is essential for normal embryonic development. Dysregulation of the Shh pathway can cause severe developmental defects in organs. Therefore chemicals that interfere with the pathway are potential developmental toxicants. A cell line designated 3T3Gli1-Luc (DMB/OARSA/CFSAN/FDA, Laurel, MD), a NIH/3T3 derived clone containing stably integrated Gli1-Luc reporter is used to detect chemical interference of the Shh pathway, by changes in the expression of the firefly Luc gene under the control of the Gli1 transcriptional response element. This cell line was used to screen Tox21 libraries for identifying and prioritizing the potential developmental toxicants that interfere Shh pathway. Conditioned medium-stimulated mode was used to screen for chemicals inhibiting Shh signaling. The cytotoxicity of the compounds was tested in parallel by measuring the cell viability using CellTiter-Fluor assay system (Promega, Madison, WI) in the same wells.
Tox21 Assay Protocol Summary:
3T3 Gli1-Luc cells were dispensed at 2,000 per well in 5uL of culture medium into white solid bottom 1536-well plates (Greiner Bio-One, Monroe, NC) using a Multidrop Combi (Thermo Scientific, Waltham, MA) dispenser. The assay plates were incubated at 37 C and 5% CO2 for 4hr, and then 23nL of compounds dissolved in DMSO and positive control were transferred using a Pintool station (Wako, San Diego, CA). The compound transfer was followed by the addition of 1ul conditioned medium or assay buffer using two separate tips of Flying Reagent Dispenser (FRD, Aurora Discovery, San Diego, CA). The assay plates were incubated at 37C and 5% CO2 for 24hr. For viability read, after 23hr of compound treatment, 1uL of CellTiter-Fluor reagent (Promega Corporation, Madison, WI) was added to each well of the assay plates using Flying Reagent Dispenser (FRD, Aurora Discovery, San Diego, CA) and incubated the assay plates at 37C for 1hr. The fluorescence signal was quantified using a ViewLux plate reader (Perkin Elmer, Shelton, CT).

| SMILES | Potency |
| --- | --- |
| CCC(C)(C)c1cc(-n2nc3ccccc3n2)c(O)c(C(C)(C)CC)c1 | inactive |
| COC(=O)C(C)Oc1ccc(Oc2ccc(Cl)cc2Cl)cc1 (stereo not given) | inactive |
| O=C1OC(c2ccc(O)c(S(=O)(=O)O)c2)(c2ccc(O)c(S(=O)(=O)O)c2)c2c(Br)c(Br)c(Br)c(Br)c21 | inactive |
| CC1=NNC(=O)N(/N=C/c2cccnc2)C1 | inactive |
| ClC(Br)Br | inactive |
| Nc1cnn(-c2ccccc2)c(=O)c1Cl | inactive |
| Cc1ncc(CNC(=O)N(CCCl)N=O)c(N)n1 | inactive |
| CCOP(=O)(N=C1SCCS1)OCC | inactive |
| CCN(CC)CCOC(=O)C(C)(c1ccccc1)c1ccccc1 | inactive |
| O=C(O)c1cccc(Cl)c1 | inactive |
| CC(=O)[C@H]1CC[C@H]2[C@@H]3CC[C@H]4C[C@H](O)CC[C@]4(C)[C@H]3C(=O)C[C@]12C | inactive |
| O=NN1CCCCC1 | inactive |
| ClC(Cl)C(Cl)Cl | inactive |
| C[C@@H]1CN(C2CCC(C#N)(c3ccc(F)cc3)CC2)CC[C@]1(C(=O)O)c1ccccc1 (stereo not given in full) | inactive |
| CCN(CC)c1nc(C)cc(OP(=S)(OC)OC)n1 | inactive |
| OCCBr | inactive |
| CCCCc1c(C)nc(NCC)[nH]c1=O | inactive |
| C=C(C)[C@@H]1CC=C(C=O)CC1 | inactive |
| CCC(C)n1c(=O)[nH]c(C)c(Br)c1=O (stereo not given) | inactive |
| NC1=NC(=O)C(c2ccccc2)O1 (stereo not given) | inactive |

| SMILES | Potency |
| --- | --- |
| C(CCOCC1CO1)COCC1CO1 (stereo not given) | inactive |
| CN1C[C@@H](NS(=O)(=O)N(C)C)C[C@@H]2c3cccc4c3c(cn4C)C[C@H]21 | inactive |
| Cc1cc(C)c(C(=O)P(=O)(C(=O)c2c(C)cc(C)cc2C)c2ccccc2)c(C)c1 | inactive |
| CC1CCCCC1NC(=O)Nc1ccccc1 (stereo not given) | inactive |
| CC(CCc1ccccc1)NC(C)C(O)c1ccc(O)cc1 (stereo not given) | inactive |
| CCC(=O)c1ccccc1 | inactive |
| CCCCOP(=O)(O)OCCCC | inactive |
| COC(=O)C(c1ccccc1)C1CCCCN1 (stereo not given) | inactive |
| CCCCOC(=O)c1ccccc1C(=O)O | inactive |
| O=CNC(N1CCN(C(NC=O)C(Cl)(Cl)Cl)CC1)C(Cl)(Cl)Cl (stereo not given) | inactive |
| O=C(CCN1CC1)OCC(CO)(COC(=O)CCN1CC1)COC(=O)CCN1CC1 | inactive |
| C1CCC(C2CCCCC2)CC1 | inactive |
| COC(=O)COc1ccc(Cl)cc1Cl | inactive |
| O=C(Oc1ccc(Br)cc1)N1CCN2CCC1CC2 | inactive |
| O=C1OC(CCN2CCCCC2)OC1(c1ccccc1)c1ccccc1 (stereo not given) | inactive |
| COc1cc(OC)nc(Sc2cccc(Cl)c2C(=O)O)n1 | inactive |
| OC(c1ccc(F)cc1)(c1cncnc1)c1ccccc1Cl (stereo not given) | inactive |
| CC(COc1ccc(Oc2ccccc2)cc1)Oc1ccccn1 (stereo not given) | inactive |
| CC(=O)C(Cl)Cl | inactive |
| COc1cc(OC)nc(Oc2cccc(Oc3nc(OC)cc(OC)n3)c2C(=O)O)n1 | inactive |
